Compound activity as filed in PubChem.
Compounds with a hit are over-represented: about 3.5% of the library has one in this group of screens.
mHTT-CaM PPI inh: inhibitors of human mutant huntingtin-calmodulin interaction. P42858. AlphaScreen His-mHTT/GST-CaM binding, luminescence. inhibition, % at 15 µM. 190,000 compounds, 3.6% hits
Pf apPOL inh: Pf-apPOL DNA polymerase inhibition | AID 1794808 | Recombinant Pf-apPOL, molecular beacon fluorescence, 1.5 h | inhibition, % at 10 µM | 210,000 compounds, 0.25% hits
Numbers stand for hits; i = inactive; nt = no result given; ! = a repeat was not active. Rule as the data show it: active = inhibition above about 50%; inactive = the rest.

SMILES	mHTT-CaM PPI inh	Pf apPOL inh
CCOc1ccc(CCNC(=O)CN2C(=O)C(CC)Oc3ccc(C)cc32)cc1OCC (stereo not drawn)	i	i
Cc1ccc2cccc(OCc3ccccc3)c2n1	i	i
CN1C(=O)C2CCCCN2c2ccc(C(=O)N3CCN(c4cccc(Cl)c4)CC3)cc21 (stereo not drawn)	99	i
CC(C)=CCOc1ccc2c(c1)OC(=Cc1cccc(F)c1)C2=O	i	i
Cc1cccc(C2=N/C(=C/c3cc(Br)ccc3F)C(=O)O2)c1	i	i
CCc1c(C(=O)N2CCN(C(C)=O)CC2)c(CC(C)C)nn1-c1ccc(F)cc1	i	i
O=C(c1ccc(F)c(Cl)c1)N1CCC(n2c(-c3ccco3)nc3cccnc32)C1 (stereo not drawn)	98	i
COc1ccc(N=C2SC(C(=O)N3CCN(c4ccc(F)cc4)CC3)CC(=O)N2C)cc1 (stereo not drawn)	51	i
CCC(=O)Nc1ccc(NC(=O)COc2ccc(C)c(C)c2)cc1	i	i
O=C(c1ccc(Cl)c(Cl)c1)N1CCN(c2ccc([N+](=O)[O-])c3cccnc23)CC1	i	i
COc1cccc(CC(=O)N2CCC(c3nc(C4CC4)n[nH]3)CC2)c1	i	i
COc1ccc(C2=NN3C(C2)c2cc(Cl)ccc2OC3(C)C)cc1 (stereo not drawn)	i	i
Cc1ccc(Cl)cc1NC(=O)CCS(=O)(=O)c1ccc(Br)cc1	i	i
CC(C)NC(=O)C1CN(C(=O)NC(C)(C)C)CC1c1cccc(F)c1 (stereo not drawn)	i	i
C=CCOc1ccc(C2N3CC4([N+](=O)[O-])CN2CC([N+](=O)[O-])(C3)C4(C)C)cc1 (stereo not drawn)	i	i
Cc1cc2c(cc1C)NC(c1ccc(Cl)c(F)c1)C1=C(CC(C)(C)CC1=O)N2 (stereo not drawn)	59	i
CCc1cccc(NS(=O)(=O)c2ccc3nc(-c4ccccc4)[nH]c3c2)c1	i	i
O=C(CN1C(=O)C(c2ccccc2)=NC12CCCCC2)Nc1ccc(F)c(F)c1	100.0	i
O=C1NC(=O)N(c2cccc(C(F)(F)F)c2)C(=O)/C1=C/c1ccc(O)cc1	52.0	i
O=C(NCCCN1CCCCC1)C1CCN(c2cnn(Cc3ccccc3)c(=O)c2)CC1	i	i
O=C(Nc1nc(C(=O)N2CCN(c3cccc(C(F)(F)F)c3)CC2)co1)C1CC1	i	i
COc1cccc(C(=O)N(C)c2ccc(Oc3ccc(C)nn3)cc2)c1OC	i	i
CC1=Nc2ccccc2C1=Cc1c(O)n(-c2ccc(F)cc2)c(=O)[nH]c1=O	i	i
COc1cc(/C=C2\C(=O)ON=C2C)cc(Cl)c1OCc1cccc(F)c1	86	i
CC(C)COC(=O)C1C2C=CC3(CN(CC(C)C)C(=O)C13)O2 (stereo not drawn)	i	i
SMILES	mHTT-CaM PPI inh	Pf apPOL inh
CCC1=C(O)c2ccccc2C(=O)C1=O	i	i
O=C1NC2(CCN(Cc3ccc(F)cc3)CC2)N=C1c1cccc(Cl)c1	i	i
COc1ccc(C(NC(=O)c2ccccc2)c2ccc3cccnc3c2O)cc1 (stereo not drawn)	100.0	i
COc1cc(C=C2Oc3c(ccc(O)c3CN3CC(C)CC(C)C3)C2=O)cc(OC)c1OC (stereo not drawn)	i	i
COc1ccc2c(c1OC)C(=O)N1C(C(=O)O)CSC21 (stereo not drawn)	i	nt
C[C@H](c1ccccc1)N1C[C@@H](COCc2ccccc2)Oc2cc(N3CC[C@H](N(C)C)C3)ccc2S1(=O)=O	i	i
COc1ccc(S(=O)(=O)CC(=O)Nc2nnc(-c3cc(C)oc3C)o2)cc1	56.7	i
CCc1ccc(CNC(=O)C2CCN(c3cncnc3N3CCN(C)CC3)CC2)cc1	i	i
CC(C)C(=O)Nc1cc(F)c2nc(N3CCOCC3)ccc2c1	i	i
CCCCC(=O)Nc1c(-c2ccc(C)cc2)nc2ccc(C)cn12	i	i
COc1ccccc1NC(=O)c1ccccc1	i	i
COc1cccc(NCc2ccc([N+](=O)[O-])s2)c1	i	i
Cc1ccc(-c2cc(C(=O)N3CCN(c4ccccn4)CC3)c(C)[nH]2)cc1	77	i
Cc1ccc(CNC(=O)C2(C)CCCN(C(=O)NCc3ccccc3)C2)cc1 (stereo not drawn)	i	i
COc1ccc(Cl)cc1NC(=O)C(=O)NCCC1=CCCCC1	i	i
O=C(Cc1ccc(Cl)cc1)N1CCc2[nH]cnc2C1c1ccccn1 (stereo not drawn)	90.9	i
Cc1nn(-c2ccccc2)c2c1C(=O)CC(C)(C)C2	i	i
CC(=O)Nc1ccc(NC2=CC(=NS(=O)(=O)c3ccc(C)cc3)c3ccccc3C2=O)cc1	i	i
COCCNC(=O)Nc1nc(-c2cc(Cl)sc2Cl)cs1	i	i
COc1cc(/C=C2\C(=O)NN(c3ccc(C)c(Cl)c3)C2=O)cc(OC)c1OC	i	i
COc1cc(C=C2SC(=S)N(c3ccc4c(c3)OCO4)C2=O)cc(OC)c1OC	i	i
CCOc1ccc(NC(=O)C(=O)Nc2ccccc2)cc1	nt	i
N#Cc1nc(COc2ccc(Br)cc2)oc1N1CCCCC1	51	i
Cc1ccc2c(c1)N(c1ccc(Br)cc1C)C=C(C#N)S2(=O)=O	i	i
COc1ccc(C(NC(=O)c2ccccc2)NC(=O)c2ccccc2)c(OC)c1	i	i
SMILES	mHTT-CaM PPI inh	Pf apPOL inh
CC(C)CCN1CCCC(c2nc(-c3cnccn3)n[nH]2)C1 (stereo not drawn)	i	i
Cc1ccc(NC(=O)C2CCc3nc(N4CCN(C(=O)C(C)C)CC4)sc3C2)c(C)c1 (stereo not drawn)	i	i
Cc1ccc(N2CCN(C(=O)c3cccc(N4CCNC(c5ccccc5)C4)n3)CC2)cc1 (stereo not drawn)	i	i
CN1C(=O)C(O)(CC(=O)c2ccc(F)cc2)c2ccccc21 (stereo not drawn)	i	i
Fc1ccc(CSc2ncnc3nc[nH]c23)c2ccccc12	i	nt
CCCOc1ccc(C2Nc3ccc4ncccc4c3C3=C2C(=O)CCC3)cc1 (stereo not drawn)	58	i
O=C(NCc1ccco1)Nc1ccc2snnc2c1	i	i
CC(C)CN(CC(C)C)S(=O)(=O)c1ccc(C(=O)Nc2nc(-c3ccccn3)cs2)cc1	52.0	i
O=C(Nc1cccc(F)c1)N1CCn2cccc2C1Cc1ccccc1 (stereo not drawn)	i	i
COc1ccc([N+](=O)[O-])cc1-c1ccc(/C=C2\NC(=O)N(Cc3ccc(Cl)cc3)C2=O)o1	i	i
Cc1ccc([N+](=O)[O-])c2c1NC(c1ccc(Br)cc1)C1CC=CC21 (stereo not drawn)	97	i
O=C1C(=O)N(Cc2ccc(Cl)cc2)c2ccc(Cl)cc21	77.7!	i
CC(C)N1C(=O)/C(=C\c2nc3ccccc3c(=O)n2-c2ccc([N+](=O)[O-])cc2)c2ccccc21	61.0	i
COc1cccc(CNC(=O)c2sc(Nc3cccc(C)n3)nc2C)c1	i	i
CC1=NN(c2ccccc2)C(=O)/C1=C/c1ccc[nH]1	81.0	i
Cn1cccc1C(=O)N1CCC2(CC1)NC(=O)N(Cc1cccc(Cl)c1)C2=O	i	i
